Laboratory results taken from PubChem BioAssay AID504599 (National Center for Advancing Translational Sciences (NCATS), 2011).
Several values for one entry are separate records, joined by “and”; a condition that tells them apart may be missing. Identical values can stand only once. Activity calls are given as the source filed them. Calls follow the shape of the dose curve; as a rule, active = well fitted inhibition curve with a large enough effect; inconclusive = small, poorly fitted or top-dose-only effect; inactive = flat fitted curve, though single readings scatter.

Test: Quantitative high throughput screen for delayed death inhibitors of the malarial parasite plastid, 96 hour incubation.
Details: P. falciparum luciferase growth
Source text: NIH Molecular Libraries Probe Production Network [MLPCN] NIH Chemical Genomics Center [NCGC] MLPCN Grant: R21 NS059500 Assay Provider: David Fidock and Eric Ekland, Columbia University The goal of this screen is to discover new antimalarial compounds that act by inhibiting the development of the apicoplast in the malarial parasite Plasmodium falciparum. The biochemical processes that make this organelle essential for erythrocytic stage parasites are not well understood. However, antibiotics, such as azithromycin and tetracycline, which target the apicoplast translational machinery, have a potent antimalarial effect. […] We have developed a cell-based assay that measures parasite growth based on the expression of an integrated copy of a firefly luciferase reporter. To detect small molecules that cause this 'delayed death' phenotype, erythrocytes infected with the luciferase-expressing parasites were incubated with compounds for either one or two generations, corresponding to 48 and 96 hours, respectively. Compounds that inhibit parasite growth in the second generation, but not the first, should be enriched in antimalarials that target the apicoplast. Growth inhibition is detected by a decrease in luciferase activity
Four microliters of culture medium (RPMI 1640 with 0.5% w/v Albumax (GIBCO), 24 mM sodium bicarbonate and 10 ug/mL gentamycin) were dispensed by a Multi-drop Combi into white solid 1536-well plates (Grenier) and 23 nL compound was added by a pin tool. Four microliters of infected erythrocytes (2% hematocrit, 0.1% parasitemia final concentration) in culture medium were dispensed and the plates incubated for 96 hours at 37 C in 5% CO2. Two microliters of luciferase detection reagent was added and luminescence was detected by a ViewLux (PerkinElmer) reader

| Compound | Potency |
| --- | --- |
| C[C@@H]1CN([C@@H](C)COC(=O)c2ccccc2)C(=O)c2cc(NC(=O)Nc3ccccc3)ccc2O[C@@H](C)CCCCO[C@H]1CN(C)C(=O)OC(C)(C)C | 356 nM (active) |
| C[C@@H]1CN([C@@H](C)CO)C(=O)c2cc(NC(=O)Nc3ccccc3)ccc2O[C@@H](C)CCCCO[C@H]1CN(C)S(=O)(=O)c1cccc(F)c1 | 7.1 nM (active) |
| C=CCOC(=O)N(C)C[C@@H]1OCCCC[C@H](C)Oc2ccc(NC(=O)Nc3ccccc3)cc2C(=O)N([C@@H](C)CO)C[C@H]1C | 252 nM (active) |
| C[C@@H]1CN([C@@H](C)CO)C(=O)c2cc(NC(=O)Nc3ccccc3)ccc2O[C@@H](C)C/C=C\CO[C@H]1CN(C)S(=O)(=O)c1ccc(F)cc1 | 252 nM (active) |
| C[C@@H]1CN([C@@H](C)CO)C(=O)c2cc(Nc3nc4ccccc4o3)ccc2O[C@@H](C)CCCCO[C@H]1CN(C)S(=O)(=O)c1ccc(F)cc1 | 1130 nM (active) |
| C[C@@H]1CN(C)C(=O)c2cc(NC(=O)Nc3ccccc3)ccc2O[C@@H](C)CCCCO[C@@H]1CN(C)S(=O)(=O)c1ccc(F)cc1 | 1000 nM (active) |
| Cc1noc(C)c1NC(=O)Nc1ccc2c(c1)C(=O)N(C(C)C)C[C@@H](C)[C@H](CN(C)S(=O)(=O)c1ccc(F)cc1)OCCCC[C@H](C)O2 | 44.9 nM (active) and 1.42 µM (active) |
| C[C@@H]1CCCCO[C@@H](CN(C)Cc2ccc(F)cc2)[C@H](C)CN([C@@H](C)CO)C(=O)c2cc(NC(=O)Nc3ccccc3)ccc2O1 | 2830 nM (active) |
| C[C@@H]1CN([C@H](C)CO[Si](C)(C)C(C)(C)C)C(=O)c2cc(NC(=O)Nc3ccccc3)ccc2O[C@@H](C)CCCCO[C@H]1CN(C)S(=O)(=O)c1ccc(F)cc1 | 159 nM (active) |
| C[C@@H]1CN([C@@H](C)CN=[N+]=[N-])C(=O)c2cc(NC(=O)Nc3ccccc3)ccc2O[C@@H](C)CCCCO[C@H]1CN(C)S(=O)(=O)c1ccc(F)cc1 | 3.6 nM (active) |
| C[C@@H]1CN(CCO[Si](C)(C)C(C)(C)C)C(=O)c2cc(NC(=O)Nc3ccccc3)ccc2O[C@@H](C)CCCCO[C@H]1CN(C)S(=O)(=O)c1ccc(F)cc1 | 40 nM (active) |
| C[C@@H]1CN([C@@H](C)CO)C(=O)c2cc(NC(=O)Nc3ccccc3)ccc2O[C@@H](C)C/C=C/CO[C@H]1CN(C)S(=O)(=O)c1ccc(F)cc1 | 79.8 nM (active) |
| C[C@@H]1CN([C@@H](C)COC(C)(C)C)C(=O)c2cc(NC(=O)Nc3ccccc3)ccc2O[C@@H](C)CCCCO[C@H]1CN(C)S(=O)(=O)c1ccc(F)cc1 | 0.8 nM (active) |
| C[C@@H]1CN([C@@H](C)CO)C(=O)c2cc(NC(=O)Nc3ccccc3)ccc2O[C@@H](C)CCCCO[C@H]1CN(C)S(=O)(=O)c1ccc(C(F)(F)F)cc1 | 798 nM (active) |
| C[C@@H]1CN([C@@H](C)CO)C(=O)c2cc(NC(=O)Nc3ccccc3)ccc2O[C@@H](C)CCCCO[C@H]1CN(C)S(=O)(=O)c1ccccc1F | 449 nM (active) |
| Cc1noc(C)c1NC(=O)Nc1ccc2c(c1)C(=O)N([C@@H](C)CO)C[C@@H](C)[C@H](CN(C)S(=O)(=O)c1ccc(F)cc1)OCCCC[C@H](C)O2 | 79.8 nM (active) |
| C[C@@H]1CN([C@@H](C)CO[Si](C)(C)C(C)(C)C)C(=O)c2cc(NC(=O)Nc3ccccc3)ccc2O[C@@H](C)CCCCO[C@H]1CN(C)S(=O)(=O)c1ccc(F)cc1 | 0.6 nM (active) |

| Compound | Potency |
| --- | --- |
| COc1ccc(COCCN2C[C@@H](C)[C@H](CN(C)S(=O)(=O)c3ccc(F)cc3)OCCCC[C@H](C)Oc3ccc(NC(=O)Nc4ccccc4)cc3C2=O)cc1 | 71.1 nM (active) |
| COc1ccc(COC[C@H](C)N2C[C@@H](C)[C@H](CN(C)Cc3ccc(OC)cc3)OCCCC[C@H](C)Oc3ccc(NC(=O)Nc4ccccc4)cc3C2=O)cc1 | 449 nM (active) |
| CC(C)N1C[C@@H](C)[C@H](CN(C)S(=O)(=O)c2ccc(F)cc2)OCCCC[C@H](C)Oc2ccc(NC(=O)Nc3ccccc3)cc2C1=O | 17.9 nM (active) |
| C[C@@H]1CN([C@@H](C)CO)C(=O)c2cc(N)ccc2O[C@@H](C)CCCCO[C@H]1CN(C)S(=O)(=O)c1ccc(F)cc1 | 63.4 nM (active) |
| C[C@@H]1CN([C@@H](C)CO)C(=O)c2cc(NC(=O)Nc3ccccc3)ccc2O[C@@H](C)CCCCO[C@H]1CN(C)C(=O)OC(C)(C)C | 711 nM (active) |
| C[C@@H]1CCCCO[C@H](CN(C)C(=O)Nc2ccc(F)cc2)[C@H](C)CN([C@@H](C)CO)C(=O)c2cc(NS(=O)(=O)c3ccccc3)ccc2O1 | 113 nM (active) |
| COCCOCOC[C@H](C)N1C[C@@H](C)[C@H](CN(C)S(=O)(=O)c2ccc(F)cc2)OCCCC[C@H](C)Oc2ccc(NC(=O)Nc3ccccc3)cc2C1=O | 11.3 nM (active) |
| C=CCOC(=O)N(C)C[C@H]1OCCCC[C@H](C)Oc2ccc(NC(=O)Nc3ccccc3)cc2C(=O)N([C@@H](C)CO[Si](C)(C)C(C)(C)C)C[C@H]1C | 126 nM (active) |
| C[C@@H]1CN([C@@H](C)COC(=O)c2ccccc2)C(=O)c2cc(NC(=O)Nc3ccccc3)ccc2O[C@@H](C)CCCCO[C@H]1CN(C)S(=O)(=O)c1ccc(F)cc1 | 44.9 nM (active) |
| C=CCOC(=O)N(C)C[C@@H]1OCCCC[C@H](C)Oc2ccc(NC(=O)Nc3ccccc3)cc2C(=O)N([C@H](C)COC(=O)c2ccccc2)C[C@H]1C | 504 nM (active) |
| C[C@@H]1CN([C@@H](C)CO)C(=O)c2cc(NC(=O)Nc3ccccc3)ccc2O[C@@H](C)CCCCO[C@H]1CN(C)Cc1ccc(C(F)(F)F)cc1 | 711 nM (active) |
| C[C@@H]1CN([C@@H](C)CO)C(=O)c2cc(NC(=O)Nc3ccccc3)ccc2O[C@@H](C)CCCCO[C@H]1CN(C)S(=O)(=O)c1cccnc1 | 2830 nM (active) |
| C[C@@H]1CN([C@@H](C)COC(=O)C(C)(C)C)C(=O)c2cc(NC(=O)Nc3ccccc3)ccc2O[C@@H](C)CCCCO[C@H]1CN(C)S(=O)(=O)c1ccc(F)cc1 | 5.7 nM (active) |
| C[C@@H]1CN(CCO)C(=O)c2cc(NC(=O)Nc3ccccc3)ccc2O[C@@H](C)CCCCO[C@H]1CN(C)S(=O)(=O)c1ccc(F)cc1 | 179 nM (active) |
| COCOC[C@H](C)N1C[C@@H](C)[C@H](CN(C)S(=O)(=O)c2ccc(F)cc2)OCCCC[C@H](C)Oc2ccc(NC(=O)Nc3ccccc3)cc2C1=O | 8 nM (active) |
| CC(C)NC(=O)Nc1ccc2c(c1)C(=O)N([C@@H](C)CO)C[C@@H](C)[C@H](CN(C)S(=O)(=O)c1ccc(F)cc1)OCCCC[C@H](C)O2 | 449 nM (active) |
